# Source: PubChem BioAssay AID504843 (Broad Institute, 2011)
# About 360 (30%) of roughly 1,200 compounds were called active. The rule behind the calls is not given here. These entries were drawn from the full list. Entries with a potency or affinity are not part of this list.
# Test: antibacterial activity by ATP level – BacTiter-Glo luminescence, cherry-picked samples, counter-screen, dose response (AID 504843);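 note: growth measured after 8 h incubation at 30 °C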
# Conditions: bacterial growth; series mostly up to 15 µM
row,SMILES,outcome
1,COc1ccc(N=Cc2nc(-c3ccccc3)oc2OC(=O)c2ccccc2)cc1,inactive
2,CCNc1nc(OC)nc(Oc2ccc(=O)n(-c3ccccc3)n2)n1,inactive
3,Clc1ccc(-c2csc(-c3cccnc3)n2)s1,inactive
4,Nc1nc2ccc([N+](=O)[O-])c(N)c2s1,inactive
5,CCSC(=O)NC12CC3CC(CC(C3)C1)C2,inactive
6,O=C(O)c1ccccc1-c1nc2ccccc2c(=O)n1O,inactive
7,O=C(CSc1nc2ccccc2c(=O)n1CCCN1CCOCC1)Nc1ccc2c(c1)OCO2,inactive
8,CN(C(=O)COC(=O)CNC(=O)C12CC3CC(CC(C3)C1)C2)C1CCS(=O)(=O)C1 (stereo unspecified),inactive
9,N#CC1=C2SCC(O)(c3ccccc3)N2C(=O)CC1c1ccccc1F (stereo unspecified),inactive
10,COc1ccc(C2CC(=O)Nc3n[nH]c(-c4ccccc4)c32)cc1OC (stereo unspecified),inactive
11,COc1cc2c(cc1OC)C(c1cccc(F)c1)CC(=O)N2 (stereo unspecified),inactive
12,Cc1csc(N2CCCC2c2nc3cc(C(F)(F)F)ccc3n2CCOCCO)n1 (stereo unspecified),inactive
13,CN1C2CCC1CC(NS(=O)(=O)c1cc(Cl)c(Cl)cc1Cl)C2 (stereo unspecified),inactive
14,CN(C)c1ccc(C(=O)n2nnc3ccccc32)cc1,inactive
15,CC(C)(C)c1ccc(C(=O)O)c(C(=O)c2ccc(C(=O)O)cc2)c1,inactive
16,Nc1nnc(-c2cn(-c3ccccc3)nc2-c2ccc(Cl)cc2)o1,inactive
17,Cc1cccc(CNC(=O)C2CCCN(c3nn4c(=O)cc(C)nc4s3)C2)c1 (stereo unspecified),inactive
18,COc1ccc(CNC(=O)Cn2nnc(-c3ccc(NC(=O)C4CCCCC4)cc3)n2)cc1,inactive
19,CCc1ccc(NS(=O)(=O)c2ccc3[nH]cc(C(=O)N4CCCCC4)c(=O)c3c2)cc1,inactive
20,C/C(=N\NC(=O)c1cccc(O)c1)c1cccc(NC(=O)c2ccc(F)cc2)c1,inactive
21,CC(=O)NCC(=O)OCC(=O)c1ccc(C)cc1,inactive
22,CCOC(=O)CNS(=O)(=O)Cc1ccccc1,inactive
23,CCCCCn1c(CNC(=O)c2cccs2)nc2ccccc21,inactive
24,Cc1cccc(NC(=S)NC(C)CCc2ccccc2)c1 (stereo unspecified),inactive

row,SMILES,outcome
1,CCOC(=O)c1c2c3c(c(Cl)ccc3[nH]c1=O)C(=O)c1ccccc1-2,inactive
2,CCc1ccccc1NC(=O)CSc1nnc(-c2ccco2)n1N,inactive
3,Cc1ccc(S(=O)(=O)Nc2ccnc(-c3cccnc3)n2)cc1,inactive
4,Clc1ccccc1-c1ccc2ncnc(NCc3cccnc3)c2c1,inactive
5,Cc1ccc(/C=N/NC(=O)c2ccc(Cn3cc([N+](=O)[O-])cn3)o2)cc1,inactive
6,CC(C)(C)OC(=O)N[C@@H](Cc1ccccc1)[C@H](O)c1ccco1,inactive
7,CCCc1cc(=O)oc2cc(OCC(=O)N(C)C)c(Cl)cc12,inactive
8,COc1ccc(C(CNC(=O)c2cc(SC)ccc2Cl)N(C)C)cc1 (stereo unspecified),inactive
9,O=C(NC(=S)NNC(=O)c1ccccc1O)c1ccccc1,inactive
10,O=C(c1ccco1)N1CCN(C(=O)c2ccc(CS(=O)c3ccc(F)cc3)o2)CC1 (stereo unspecified),inactive
11,CCC(=NCCc1ccc(OC)c(OC)c1)C1=C(O)CC(C)(C)CC1=O,inactive
12,COCCNC(=O)c1c[nH]c2ccc(S(=O)(=O)N3CCc4ccccc43)cc2c1=O,inactive
13,COc1cc(OC)cc(C(=O)NC2CC(C)(C)NC(C)(C)C2)c1,inactive
14,CC(=O)c1cc(CN2CCCCC2)cc(OC(C)C)c1,inactive
15,CCc1cc2c(=O)n(C(C)C(=O)OC3CCCCC3)cnc2s1 (stereo unspecified),inactive
16,O=C(Nc1cc(N2CCOCC2)ncn1)c1ccccc1,inactive
17,COc1ccccc1N1C(=NC(=O)CCc2ccccc2)SC2CS(=O)(=O)CC21 (stereo unspecified),inactive
18,CCCn1c2c(c(=N)c3c1CCC3)CCCC2,inactive
19,CC(=O)c1ccc(NC(=O)C2CCCN2S(=O)(=O)c2cccc3cccnc23)cc1 (stereo unspecified),inactive
20,CC(C)(C#N)NC(=O)C1CCCN1S(=O)(=O)c1ccc2ccccc2c1 (stereo unspecified),inactive
21,Cc1ccc(S(=O)(=O)NC(C)(C)CSc2nnc(Nc3ccccc3)s2)cc1,inactive
22,Cc1ccc(NC(=O)CN2CCN(c3ccccn3)CC2)c(Cl)c1,inactive
23,O=C(CN1CCCCC1)Nc1cc(Cl)ccc1Cl,inactive
24,CCC1Nc2ncnc(N3CCOCC3)c2N(Cc2ccc(Cl)cc2)C1=O (stereo unspecified),inactive

row,SMILES,outcome
1,O=C(Nc1cccnc1Cl)c1noc2c1CCc1ccccc1-2,inactive
2,CC1=C(C#N)C(c2cn(-c3ccccc3)nc2-c2cccs2)C(C#N)=C(C)N1,inactive
3,CC(=O)Nc1cccc(-c2csc(Nc3cc(C)ccn3)n2)c1,inactive
4,O=C(O)c1ccc(NC2=C(N3CCOCC3)C(=O)c3ccccc3C2=O)cc1,inactive
5,Cc1cccc(OCC(O)Cn2c(=N)n(CCN3CCOCC3)c3ccccc32)c1 (stereo unspecified),inactive
6,COC(=O)COc1cccc(NC(=O)c2cccc(C)c2)c1,inactive
7,CCCNC(=O)c1cc(C)no1,inactive
8,CCCCc1ccc(N=N/C(C(=O)Nc2ccc(NC(C)=O)cc2OC)=C(/C)O)cc1,inactive
9,COc1ccc(/C(C)=N/NC(=O)CNC(=O)c2ccncc2)c(OC)c1,inactive
10,Cc1ccc(C)c(S(=O)(=O)Nc2cc(SCC(=O)O)c(O)c3ccccc23)c1,inactive
11,CC1(C)c2ccccc2N2CC(=O)NC21/C=C/c1ccco1 (stereo unspecified),inactive
12,C=CCn1cccc(C(=O)Nc2ccc(OC)cc2)c1=O,inactive
13,C=CCNC(=S)Nc1cccc2[nH]ncc12,inactive
14,COc1cccc(CN2CCN(C(=O)c3ccco3)CC2)c1,inactive
15,O=[N+]([O-])c1cccc(N(CC(O)CN2CCCCC2)S(=O)(=O)c2ccccc2)c1 (stereo unspecified),inactive
16,Nc1ccc(S(=O)(=O)N2CCCc3ccccc32)cc1,inactive
17,O=C(COC(=O)c1cccc(S(=O)(=O)N2CCc3ccccc32)c1)Nc1ncc(C(F)(F)F)cc1Cl,inactive
18,CCC(CO)NC(=O)c1cccc(S(=O)(=O)N2c3ccccc3CC2C)c1 (stereo unspecified),inactive
19,COc1ccc(S(=O)(=O)Nc2nc3c(s2)CCCC3)cc1,inactive
20,C[C@H]1NC(=O)[C@@]2(C)[C@@H](c3ccccc3)[C@H]3COc4ccccc4[C@H]3N2C1=O,inactive
21,CCNc1nc(SCCOc2ccc(C)cc2)nc(N(C)C)n1,inactive
22,CCC1SC(C)C/C(=N/NC(N)=O)C1C (stereo unspecified),inactive
23,CN(C)c1cccc(C(=O)N/N=C/c2ccccc2F)c1,inactive
